This is one part of a sample in which hits are shown more often than they occur.
KDM5B inhibitor: blocks human KDM5B histone demethylase activity; 220,000 tested, 2.6% active; KDM5B demethylase, FDH-coupled NADH fluorescence (FDH is formaldehyde dehydrogenase); Potency, µM (top dose mostly 57.7 µM), hits mostly inhibitors; active = well fitted inhibition curve with a large enough effect; note: nearly all actives have a fitted effect of over 70% in size
Target sequence (Q9UGL1 whole entry, looked up): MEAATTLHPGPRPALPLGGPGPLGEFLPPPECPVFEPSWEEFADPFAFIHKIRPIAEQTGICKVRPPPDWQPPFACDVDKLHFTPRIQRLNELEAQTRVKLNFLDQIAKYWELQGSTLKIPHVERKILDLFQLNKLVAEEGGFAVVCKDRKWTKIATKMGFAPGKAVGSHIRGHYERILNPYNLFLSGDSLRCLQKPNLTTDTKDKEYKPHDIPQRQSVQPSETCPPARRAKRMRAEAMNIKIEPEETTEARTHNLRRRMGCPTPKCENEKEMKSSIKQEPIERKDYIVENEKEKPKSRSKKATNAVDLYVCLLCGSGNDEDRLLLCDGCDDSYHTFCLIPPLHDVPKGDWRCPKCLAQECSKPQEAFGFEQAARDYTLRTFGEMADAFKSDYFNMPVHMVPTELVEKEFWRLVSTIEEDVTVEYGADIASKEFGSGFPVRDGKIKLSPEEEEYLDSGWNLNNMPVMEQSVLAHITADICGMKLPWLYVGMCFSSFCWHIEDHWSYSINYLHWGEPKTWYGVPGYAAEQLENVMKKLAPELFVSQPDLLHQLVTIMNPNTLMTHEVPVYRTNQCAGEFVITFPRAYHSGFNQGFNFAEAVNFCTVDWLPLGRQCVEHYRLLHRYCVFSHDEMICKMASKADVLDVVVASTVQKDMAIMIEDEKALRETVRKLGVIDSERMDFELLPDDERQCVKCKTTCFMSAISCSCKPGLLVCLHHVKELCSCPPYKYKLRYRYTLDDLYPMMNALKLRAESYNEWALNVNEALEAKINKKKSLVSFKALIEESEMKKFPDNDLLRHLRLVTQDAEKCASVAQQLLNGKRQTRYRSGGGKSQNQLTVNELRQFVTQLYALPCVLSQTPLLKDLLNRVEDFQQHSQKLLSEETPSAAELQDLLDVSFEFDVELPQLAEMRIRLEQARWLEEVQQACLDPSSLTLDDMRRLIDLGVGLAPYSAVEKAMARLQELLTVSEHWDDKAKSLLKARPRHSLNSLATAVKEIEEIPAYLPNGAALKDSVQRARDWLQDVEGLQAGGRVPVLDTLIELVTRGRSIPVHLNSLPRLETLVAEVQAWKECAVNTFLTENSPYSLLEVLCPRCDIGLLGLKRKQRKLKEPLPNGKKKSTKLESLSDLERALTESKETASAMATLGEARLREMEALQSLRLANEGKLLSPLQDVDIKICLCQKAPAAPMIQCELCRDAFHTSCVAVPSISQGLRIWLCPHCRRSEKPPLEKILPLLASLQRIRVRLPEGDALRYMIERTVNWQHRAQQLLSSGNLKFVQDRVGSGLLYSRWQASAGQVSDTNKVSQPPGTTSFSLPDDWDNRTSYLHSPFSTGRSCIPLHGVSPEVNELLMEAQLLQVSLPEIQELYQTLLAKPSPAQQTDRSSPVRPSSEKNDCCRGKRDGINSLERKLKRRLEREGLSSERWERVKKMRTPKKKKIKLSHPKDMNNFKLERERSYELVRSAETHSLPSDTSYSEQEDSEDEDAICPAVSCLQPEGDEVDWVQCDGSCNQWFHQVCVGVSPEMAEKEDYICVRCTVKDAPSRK
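Coupled FDH/NAD⁺ fluorescence readout. KDM5BΔAP 200 nM final; compound titration, 10 min RT preincubation; substrate mix 12.5 µM H3K4me3, 25 µM 2-OG, 50 µM Fe(II), 100 µM ascorbate, 0.25 mM NAD⁺, 0.25 U/mL FDH; ΔRFU over 30 min.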
Large screens that a line does not name were inactive.

O=C1NCCCCCCN[C@H]2C[C@H](C(=O)N3CCc4ccccc4C3)C[C@@H]12	none
O=C(CCCc1cccs1)NCc1ccc(OCc2cccnc2)cc1	none
O=C(COc1ccccc1)N1CC(c2noc(COc3ccccc3)n2)C1	none
COCCn1c(=O)c2c(n1Cc1ccccc1)CN(Cc1ccccc1O)CC2	none
O=C(N[C@H]1CO[C@H]2[C@@H]1OC[C@@H]2n1cc(CC2CCCCC2)nn1)C1CCCCC1	none
CN(C)c1nc2c(c(=O)[nH]1)CCN(C(=O)c1sccc1Cl)C2	none
Cc1ccccc1NC(=O)CCn1ccn2nc3c(c2c1=O)CCCC3	none
CCCCCN1CCCCC12Cc1ccccc1CNC2=O (configuration not stated)	none
c1cnn(-c2ccc(-c3nc(C4CCOC4)no3)cc2)c1 (configuration not stated)	KDM5B inhibitor 32µM
CC(C)c1noc(-c2cn(C3CCN(C(=O)c4cccc(Cl)c4)C3)nn2)n1 (configuration not stated)	none
Nc1cccc(OC2CCCC2)c1	none
Cc1nc(N2CCCC2)c2c(C(=O)N3CCN(c4cccc(Cl)c4)CC3)c(C)oc2n1	none
COc1cccc(-c2cc(C(=O)NCc3c(C)cc(C)[nH]c3=O)c3c(c2)ncn3C)c1OC	none
COc1ncccc1-c1cnc2[nH]cc(CC(=O)Nc3cccc(Cl)c3)c2c1	KDM5B inhibitor 32µM
COc1ccc(S(=O)(=O)NCC2CCC(C(=O)NCC(=O)N3CCc4ccccc4C3)CC2)cc1 (configuration not stated)	none
Clc1ccc(-c2csc(NC3CC3)n2)c(Cl)c1	none
COc1cc(Cl)c(C)cc1-n1cc(C(=O)c2cc(Br)ccc2O)cc(C#N)c1=O	none
Cc1cn2nc(C(=O)Nc3ccc(C)c(F)c3)cc2c(N2CCSCC2)n1	KDM5B inhibitor 25.1µM
S=C(NCc1ccc(Cl)cc1)C1CCCCC1	none
Cc1ccc(S(=O)Cc2nc(-c3ccc(C(=O)NCc4cccc(C)c4)cc3)oc2C)cc1 (configuration not stated)	none
O=C(NCc1cccnc1)[C@@H]1C[C@@H](O)CN1C1CCN(C(=O)CCc2ccccc2)CC1	none
CN1CCC2(C1)CN(CC1CC1)c1ccc(C(=O)NC3COC3)cc12 (configuration not stated)	KDM5B inhibitor 35.5µM
CC(C)(C)NC(NC(=O)c1cccc(Cl)c1)C(Cl)(Cl)Cl (configuration not stated)	none
Cc1cc(NC(=O)CSc2nc3c(c(=O)n(C)c(=O)n3C)n2Cc2ccccc2C)ccc1F	none
COc1ccc(NC(=O)CSc2nc(N3CCOCC3)c3c(c2C#N)CCCC3)cc1	none
O=c1c2nccnc2nc(SCc2ccccc2F)n1Cc1ccc2c(c1)OCO2	none
COc1ncccc1-c1cc(C(=O)NCc2c(C)cc(C)[nH]c2=O)c2c(c1)N(C)CCO2	KDM5B inhibitor 35µM
CC(=O)Nc1ccc(S(=O)(=O)N[C@H]2CO[C@H]3[C@@H]2OC[C@@H]3n2nnnc2Oc2ccc(-n3cncn3)cc2)cc1	none
COc1ncccc1CN1CCCC12Cc1ccccc1CNC2=O (configuration not stated)	none
O=C(Nc1ccccc1)c1cc(=O)c2ccccc2o1	none
O=C(NCc1cccc(C(F)(F)F)c1)C1CCCN(C(=O)c2ccc(Cl)cc2)C1 (configuration not stated)	none
COc1ccccc1OCCN1C(=O)C2(SC(NC(C)=O)=NN2C(C)=O)c2cc(Cl)ccc21 (configuration not stated)	none
C=CCNC(=O)c1ccccc1Nc1ccccc1	none
CCC(=O)N1Cc2ccccc2CC2(CCCN(CC3CCNC3)C2)C1 (configuration not stated)	none
COC(=O)C1=C(C)N(C2CCCC2)C(=O)C1(NC(=O)C1CC1)C(F)(F)F (configuration not stated)	none
Cc1cccc[n+]1Cc1ccccc1	none
COc1ccc(OC)c(NC(=O)Cn2c(-c3ccccc3)nc(C)cc2=O)c1	none
COc1ccc(C(=O)N2CCCC3(C2)NC(=O)N(Cc2cccc(Cl)c2)C3=O)cc1 (configuration not stated)	none
O=C(Cc1c[nH]c2ccccc12)NC1CCCCCC1	none
C=CCNC(=O)c1ccc(-c2nnc3ccc(NC(=O)C4CCC4)cn23)cc1	KDM5B inhibitor 22.4µM
COc1ccc(CNC(=O)c2c(C)noc2-c2ccc(OC)cc2)cc1	none
Cn1c(=O)c2c(ncn2CC(=O)N2CCN(C(c3ccccc3)c3ccccc3)CC2)n(C)c1=O	none
O=C(Nc1ccc(-c2nnnn2C2CC2)cc1)C1CCCC1	none
O=C(NCc1cccnc1N1CCOCC1)c1n[nH]c2c1CCCC2	none
O=C(c1cncs1)N1CCc2c(cc(-c3cccc(F)c3)c(=O)n2CCN2CCCCC2)C1	KDM5B inhibitor 28µM
Oc1c(Cl)cc(Cl)cc1Br	none
Cc1ccsc1C(=O)N1CCc2c(nc3cc[nH]n3c2=O)C1	KDM5B inhibitor 31.6µM
CN1C[C@@H](NC(=O)c2ccc(F)cc2)C[C@H]1c1nc(-c2ccccc2)no1	none
Cc1ccccc1C(=O)OC(C)CN1CCCCC1 (configuration not stated)	none
O=C(c1cc(=O)c2ccccc2o1)N1CCN(C(c2ccccc2)c2ccccc2)CC1	none
O=C1CCN(S(=O)(=O)c2ccccc2)CCCN(C(=O)C2(c3ccccc3)CC2)CCN1	none
CCN(CC)S(=O)(=O)c1ccc(=O)n(Cc2cc(=O)oc3cc(C)ccc23)c1	none
O=C(Cc1c[nH]c2ncc(-c3ccccc3)cc12)NCc1cnccn1	none
O=C(NCC1CC1)c1ccc(CN2C(=O)NC3(CCS(=O)(=O)CC3)C2=O)cc1	none
O=C(Nc1cccc(Cl)c1)N(Cc1cccc(O)c1)C1CCC(O)CC1 (configuration not stated)	none
CCN1CC(c2ccccc2)CC2(CCN(C(=O)c3ccn(CC)n3)CC2)C1 (configuration not stated)	none
O=C(CC1CCCN(c2cnn(CC3CC3)c(=O)c2)C1)NCc1ccccc1Cl (configuration not stated)	none
CN(C)Cc1ccc(-c2cc(-c3cn[nH]c3)c3cncn3c2)cc1	KDM5B inhibitor 39.8µM
Cc1cccc(N2CC(C(=O)Nc3ccc(S(=O)(=O)Nc4ncccn4)cc3)CC2=O)c1C (configuration not stated)	none
Cc1ncc(CO)c(CN2CCCC23Cc2ccccc2CNC3=O)c1O (configuration not stated)	KDM5B inhibitor 79µM
COCC(=O)Nc1nc2c(s1)C[C@@H]1[C@](C)(CO)[C@H](O)CC[C@@]1(C)[C@@H]2CC(=O)NC(C)C	none
Cc1ccc2nc(C3CCN(Cc4ccc(-c5cccs5)cc4)CC3)[nH]c(=O)c2c1	KDM5B inhibitor 28.2µM
COc1cc(-c2nc(-c3c(C)noc3C)cc3cc(CN(C)C)oc23)ccn1	KDM5B inhibitor 35.5µM
CS(=O)(=O)N1CCCc2cc(C(=O)CSc3nnc(C4CC4)n3Cc3ccccc3)ccc21	none
COc1ccc(NC(=O)CSC2=C(C#N)C(c3ccc(Cl)cc3)C(C(C)=O)=C(C)N2)cc1 (configuration not stated)	none
O=C(c1ccc(C(F)(F)F)cc1)N1CCc2nc(-c3ccc(Cl)cc3)nc(-c3ccccc3)c2C1	none
COC(=O)[C@@H]1Cc2c([nH]c3ccccc23)[C@H]2C[C@@H](NCCN(C)C)C[C@@H](c3ccc(F)cc3)N21	KDM5B inhibitor 25.1µM
COc1ccc2[nH]c(=O)c(CCC(=O)NCCCN3CCCCC3C)cc2c1 (configuration not stated)	KDM5B inhibitor 28.2µM
CCOc1ccc(O)c(C=NC2CCCC2)c1	none
COc1ccc(-c2ccc3ncn(C4CC4)c(=O)c3n2)cc1OC	none
O=C(O)CSCC(=O)N[C@H]1CO[C@H]2[C@@H]1OC[C@@H]2Nc1nccc(-c2cccc(F)c2)n1	KDM5B inhibitor 25µM
Cc1ccc([S+](=O)([O-])N2CCCN(c3nc4ncccc4o3)CC2)cc1	none
COc1ccc(C2(C(=O)N[C@@H]3CN(c4ncccn4)C[C@H]3CN(C)C)CC2)cc1	KDM5B inhibitor 28µM
